Experimental data reported in article PMC7862700, “An all-to-all approach to the identification of sequence-specific readers for epigenetic DNA modifications on cytosine”.

What was measured:
Test in all cases: DAPPL (digital affinity profiling via proximity ligation, sequencing); 10 mM Tris-HCl pH 7.5, 50 mM NaCl, 1 mM DTT, 4% glycerol, room temperature, 30 min; GST-TFs on glutathione beads, 16-mer random dsDNA library, 0.1% formaldehyde crosslink after washing; high values mean tight binding
Conditions in all cases: protein: recombinant; tags: N-terminal GST; dsDNA, one strand shown
[1] = target: T1, FLI1 (Homo sapiens, UniProt Q01543 1-452)
T1 sequence: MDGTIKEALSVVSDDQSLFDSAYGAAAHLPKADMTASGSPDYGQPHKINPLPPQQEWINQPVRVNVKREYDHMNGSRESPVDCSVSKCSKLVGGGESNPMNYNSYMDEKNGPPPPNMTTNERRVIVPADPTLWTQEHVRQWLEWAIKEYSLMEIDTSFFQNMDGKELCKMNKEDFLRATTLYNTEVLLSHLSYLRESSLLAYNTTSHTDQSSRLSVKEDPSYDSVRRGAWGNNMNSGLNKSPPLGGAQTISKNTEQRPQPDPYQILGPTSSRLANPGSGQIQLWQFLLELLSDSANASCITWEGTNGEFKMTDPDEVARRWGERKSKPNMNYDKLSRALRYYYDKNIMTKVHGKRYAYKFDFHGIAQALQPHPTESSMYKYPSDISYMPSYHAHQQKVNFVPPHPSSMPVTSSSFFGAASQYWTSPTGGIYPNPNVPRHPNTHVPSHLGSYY
How it was run: (§1)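 Human transcription factors carrying a GST fusion were produced in yeast, bound to glutathione beads, tagged with DNA barcodes and pooled together with a tag-only sample. Each pool was held with 200 nmole of a random double-stranded 16-mer DNA library in Tris/NaCl/DTT/glycerol buffer for 30 min at room temperature, then washed, crosslinked in 0.1% formaldehyde, proximity-ligated with BsaI/T4 ligase (1 h, 37 °C), PCR-amplified and sequenced on an Illumina NextSeq500. Binding signal is the read frequency of each hexamer for a given factor divided by its frequency in the tag-only sample.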

[2] = target: T2, ELK1 (Homo sapiens, UniProt P19419 1-428)
T2 sequence: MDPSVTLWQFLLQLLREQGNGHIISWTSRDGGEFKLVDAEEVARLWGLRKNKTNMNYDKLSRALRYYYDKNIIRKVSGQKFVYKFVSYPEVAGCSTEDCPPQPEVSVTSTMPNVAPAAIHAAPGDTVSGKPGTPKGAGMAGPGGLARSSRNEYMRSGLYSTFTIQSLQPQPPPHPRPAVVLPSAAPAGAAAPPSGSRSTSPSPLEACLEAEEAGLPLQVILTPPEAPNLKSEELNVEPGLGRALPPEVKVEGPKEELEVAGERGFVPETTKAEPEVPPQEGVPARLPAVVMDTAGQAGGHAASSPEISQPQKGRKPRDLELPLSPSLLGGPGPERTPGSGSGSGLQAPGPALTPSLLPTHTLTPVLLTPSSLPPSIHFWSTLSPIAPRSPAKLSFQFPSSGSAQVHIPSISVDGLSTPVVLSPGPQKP
How it was run: as §1

[3] = target: T3, GABPA (Homo sapiens, UniProt Q06546 1-454)
T3 sequence: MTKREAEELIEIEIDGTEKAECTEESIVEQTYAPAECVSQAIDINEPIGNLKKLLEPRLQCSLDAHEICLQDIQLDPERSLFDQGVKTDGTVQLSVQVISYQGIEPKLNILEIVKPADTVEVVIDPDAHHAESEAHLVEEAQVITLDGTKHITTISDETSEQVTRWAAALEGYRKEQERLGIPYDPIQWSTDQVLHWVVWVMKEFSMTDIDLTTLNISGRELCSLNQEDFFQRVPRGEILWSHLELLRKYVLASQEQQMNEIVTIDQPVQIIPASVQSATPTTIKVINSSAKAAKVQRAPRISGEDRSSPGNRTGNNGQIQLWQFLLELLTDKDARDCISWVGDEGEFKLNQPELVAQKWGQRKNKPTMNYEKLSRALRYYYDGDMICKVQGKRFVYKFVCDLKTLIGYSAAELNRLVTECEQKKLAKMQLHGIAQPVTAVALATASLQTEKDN
How it was run: as §1

[4] = target: T4, ERG (Homo sapiens, UniProt P11308 1-479)
T4 sequence: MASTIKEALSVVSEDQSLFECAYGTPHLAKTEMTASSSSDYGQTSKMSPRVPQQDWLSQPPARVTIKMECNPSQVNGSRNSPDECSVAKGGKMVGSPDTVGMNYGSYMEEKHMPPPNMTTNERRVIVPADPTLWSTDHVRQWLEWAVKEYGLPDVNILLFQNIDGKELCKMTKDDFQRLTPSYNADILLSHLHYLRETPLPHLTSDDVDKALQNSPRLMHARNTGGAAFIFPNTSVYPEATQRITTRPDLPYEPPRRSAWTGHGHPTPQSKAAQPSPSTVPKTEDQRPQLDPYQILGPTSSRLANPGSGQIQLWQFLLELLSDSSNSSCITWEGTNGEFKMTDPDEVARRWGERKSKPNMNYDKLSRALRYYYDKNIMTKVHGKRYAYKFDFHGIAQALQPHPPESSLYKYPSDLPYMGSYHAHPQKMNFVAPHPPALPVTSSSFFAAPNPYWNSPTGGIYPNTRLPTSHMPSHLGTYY
How it was run: as §1

[5] = target: ELF1 (Homo sapiens, UniProt P32519 1-619)
How it was run: as §1

[6] = target: T5, EHF (Homo sapiens, UniProt Q9NZC4 1-300)
T5 sequence: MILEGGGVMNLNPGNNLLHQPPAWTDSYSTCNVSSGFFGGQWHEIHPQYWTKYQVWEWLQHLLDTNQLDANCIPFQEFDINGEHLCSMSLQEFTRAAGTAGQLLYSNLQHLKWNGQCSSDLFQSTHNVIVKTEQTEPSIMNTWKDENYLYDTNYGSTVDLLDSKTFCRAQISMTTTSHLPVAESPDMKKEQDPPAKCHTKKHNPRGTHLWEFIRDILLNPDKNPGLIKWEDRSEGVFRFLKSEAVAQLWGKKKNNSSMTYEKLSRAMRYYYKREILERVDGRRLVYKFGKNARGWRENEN
How it was run: as §1

[7] = target: SPI1 (Homo sapiens, UniProt P17947 1-270)
How it was run: as §1

[8] = target: SPIB (Homo sapiens, UniProt Q01892 1-262)
How it was run: as §1

[9] = target: T6, ELK3 (Homo sapiens, UniProt P41970 1-407)
T6 sequence: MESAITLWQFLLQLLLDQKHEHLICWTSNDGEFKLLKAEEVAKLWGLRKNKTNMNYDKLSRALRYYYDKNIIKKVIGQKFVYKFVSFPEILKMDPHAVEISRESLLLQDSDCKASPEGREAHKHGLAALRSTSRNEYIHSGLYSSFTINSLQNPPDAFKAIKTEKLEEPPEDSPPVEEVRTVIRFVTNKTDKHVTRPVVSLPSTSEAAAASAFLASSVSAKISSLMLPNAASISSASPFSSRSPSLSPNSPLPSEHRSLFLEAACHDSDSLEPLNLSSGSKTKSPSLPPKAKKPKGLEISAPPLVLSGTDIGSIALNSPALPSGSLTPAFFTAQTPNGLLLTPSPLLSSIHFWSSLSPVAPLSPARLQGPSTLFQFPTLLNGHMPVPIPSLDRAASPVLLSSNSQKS
How it was run: as §1

Chain of SPIB (Q01892 whole entry): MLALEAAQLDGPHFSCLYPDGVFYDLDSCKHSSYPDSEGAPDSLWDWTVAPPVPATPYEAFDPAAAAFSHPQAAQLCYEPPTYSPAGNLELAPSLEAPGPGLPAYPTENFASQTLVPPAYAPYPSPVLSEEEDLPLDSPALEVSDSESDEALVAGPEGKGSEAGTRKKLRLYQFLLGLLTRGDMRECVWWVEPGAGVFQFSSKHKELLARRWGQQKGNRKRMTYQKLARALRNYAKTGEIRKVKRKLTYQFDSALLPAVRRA
Chain of ELF1 (P32519 whole entry): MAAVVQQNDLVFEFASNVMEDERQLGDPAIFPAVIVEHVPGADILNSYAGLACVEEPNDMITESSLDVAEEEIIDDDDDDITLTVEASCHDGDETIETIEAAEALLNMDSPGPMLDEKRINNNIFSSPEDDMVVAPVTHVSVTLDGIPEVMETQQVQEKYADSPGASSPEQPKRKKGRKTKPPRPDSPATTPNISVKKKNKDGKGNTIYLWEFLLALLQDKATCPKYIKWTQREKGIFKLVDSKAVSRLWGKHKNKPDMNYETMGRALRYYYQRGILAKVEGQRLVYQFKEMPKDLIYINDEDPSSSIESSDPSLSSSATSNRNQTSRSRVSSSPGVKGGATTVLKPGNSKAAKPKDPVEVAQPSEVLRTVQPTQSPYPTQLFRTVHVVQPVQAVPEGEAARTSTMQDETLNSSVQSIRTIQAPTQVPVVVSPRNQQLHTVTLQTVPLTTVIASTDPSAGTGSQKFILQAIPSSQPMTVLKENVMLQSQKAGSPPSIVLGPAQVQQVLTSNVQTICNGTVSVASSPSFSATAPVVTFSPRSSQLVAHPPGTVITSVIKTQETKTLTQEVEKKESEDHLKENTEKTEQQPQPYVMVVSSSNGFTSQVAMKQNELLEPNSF

| Sequence | binding signal [1] | binding signal [2] | binding signal [3] | binding signal [4] | binding signal [5] | binding signal [6] | binding signal [7] | binding signal [8] | binding signal [9] |
| --- | --- | --- | --- | --- | --- | --- | --- | --- | --- |
| TAGTGG | 1.18 fold enrichment (6-mer frequency, TF over GST control) | 1.19 fold enrichment (6-mer frequency, TF over GST control) | 1.25 fold enrichment (6-mer frequency, TF over GST control) | 1.07 fold enrichment (6-mer frequency, TF over GST control) | 1.28 fold enrichment (6-mer frequency, TF over GST control) | 1.32 fold enrichment (6-mer frequency, TF over GST control) | 1.19 fold enrichment (6-mer frequency, TF over GST control) | 1.34 fold enrichment (6-mer frequency, TF over GST control) | 1.4 fold enrichment (6-mer frequency, TF over GST control) |
| GAACAA | 1.17 fold enrichment (6-mer frequency, TF over GST control) | 1.13 fold enrichment (6-mer frequency, TF over GST control) | 1.16 fold enrichment (6-mer frequency, TF over GST control) | 1.14 fold enrichment (6-mer frequency, TF over GST control) | 1.22 fold enrichment (6-mer frequency, TF over GST control) | 1.22 fold enrichment (6-mer frequency, TF over GST control) | 1.15 fold enrichment (6-mer frequency, TF over GST control) | 1.24 fold enrichment (6-mer frequency, TF over GST control) | 1.2 fold enrichment (6-mer frequency, TF over GST control) |
| ATGGTT | 1.41 fold enrichment (6-mer frequency, TF over GST control) | 1.28 fold enrichment (6-mer frequency, TF over GST control) | 1.28 fold enrichment (6-mer frequency, TF over GST control) | 1.35 fold enrichment (6-mer frequency, TF over GST control) | 1.39 fold enrichment (6-mer frequency, TF over GST control) | 1.28 fold enrichment (6-mer frequency, TF over GST control) | 1.3 fold enrichment (6-mer frequency, TF over GST control) | 1.3 fold enrichment (6-mer frequency, TF over GST control) | 1.39 fold enrichment (6-mer frequency, TF over GST control) |
| TCGCCT | 1.32 fold enrichment (6-mer frequency, TF over GST control) | 1.36 fold enrichment (6-mer frequency, TF over GST control) | 1.2 fold enrichment (6-mer frequency, TF over GST control) | 1.31 fold enrichment (6-mer frequency, TF over GST control) | 1.21 fold enrichment (6-mer frequency, TF over GST control) | 1.34 fold enrichment (6-mer frequency, TF over GST control) | 1.16 fold enrichment (6-mer frequency, TF over GST control) | 1.23 fold enrichment (6-mer frequency, TF over GST control) | 1.15 fold enrichment (6-mer frequency, TF over GST control) |
| AAATCT | 1.28 fold enrichment (6-mer frequency, TF over GST control) | 1.21 fold enrichment (6-mer frequency, TF over GST control) | 1.23 fold enrichment (6-mer frequency, TF over GST control) | 1.31 fold enrichment (6-mer frequency, TF over GST control) | 1.3 fold enrichment (6-mer frequency, TF over GST control) | 1.2 fold enrichment (6-mer frequency, TF over GST control) | 1.14 fold enrichment (6-mer frequency, TF over GST control) | 1.29 fold enrichment (6-mer frequency, TF over GST control) | 1.22 fold enrichment (6-mer frequency, TF over GST control) |
| AATTCG | 1.29 fold enrichment (6-mer frequency, TF over GST control) | 1.26 fold enrichment (6-mer frequency, TF over GST control) | 1.24 fold enrichment (6-mer frequency, TF over GST control) | 1.3 fold enrichment (6-mer frequency, TF over GST control) | 1.29 fold enrichment (6-mer frequency, TF over GST control) | 1.23 fold enrichment (6-mer frequency, TF over GST control) | 1.13 fold enrichment (6-mer frequency, TF over GST control) | 1.38 fold enrichment (6-mer frequency, TF over GST control) | 1.29 fold enrichment (6-mer frequency, TF over GST control) |
| TATCCG | 2.64 fold enrichment (6-mer frequency, TF over GST control) | 2.53 fold enrichment (6-mer frequency, TF over GST control) | 2.26 fold enrichment (6-mer frequency, TF over GST control) | 3.2 fold enrichment (6-mer frequency, TF over GST control) | 2.38 fold enrichment (6-mer frequency, TF over GST control) | 2.48 fold enrichment (6-mer frequency, TF over GST control) | 2.29 fold enrichment (6-mer frequency, TF over GST control) | 2.8 fold enrichment (6-mer frequency, TF over GST control) | 2.41 fold enrichment (6-mer frequency, TF over GST control) |
| TGAACA | 1.25 fold enrichment (6-mer frequency, TF over GST control) | 1.23 fold enrichment (6-mer frequency, TF over GST control) | 1.18 fold enrichment (6-mer frequency, TF over GST control) | 1.21 fold enrichment (6-mer frequency, TF over GST control) | 1.26 fold enrichment (6-mer frequency, TF over GST control) | 1.27 fold enrichment (6-mer frequency, TF over GST control) | 1.14 fold enrichment (6-mer frequency, TF over GST control) | 1.23 fold enrichment (6-mer frequency, TF over GST control) | 1.33 fold enrichment (6-mer frequency, TF over GST control) |
